The panel holds about 83,000 compounds, 20% with a hit somewhere; the sample as a whole holds those more often.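 Results are percent growth after 48 hours of single-concentration exposure. 100 means growth as in untreated cells, lower positive values show inhibition; negative values down to -100 show cell death.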 A number with no mark means an inactive call. Active and inactive are the calls of the source. The calls were made as follows: active = growth percent below 10; inactive = the rest.
Legend:
Assay in all cases: NCI-60 one-dose screen, 48 h (100 = growth as untreated, 0 = no growth, -100 = all killed)
Details in all cases: 10 µM unless noted
SR leukemia = system: SR leukemia
RPMI-8226 leukemia = system: RPMI-8226 leukemia
OVCAR-8 ovarian = system: OVCAR-8 ovarian
OVCAR-5 ovarian = system: OVCAR-5 ovarian
OVCAR-4 ovarian = system: OVCAR-4 ovarian
SK-OV-3 ovarian = system: SK-OV-3 ovarian
IGROV1 ovarian = system: IGROV1 ovarian
OVCAR-3 ovarian = system: OVCAR-3 ovarian
HS 578T breast = system: HS 578T breast
NCI/ADR-RES ovarian = system: NCI/ADR-RES ovarian
T-47D breast = system: T-47D breast
BT-549 breast = system: BT-549 breast
MDA-MB-435 melanoma = system: MDA-MB-435 melanoma
MCF7 breast = system: MCF7 breast
HCT-116 colon = system: HCT-116 colon
HCC-2998 colon = system: HCC-2998 colon
KM12 colon = system: KM12 colon
SW-620 colon = system: SW-620 colon

| SMILES | growth (SR leukemia) | growth (RPMI-8226 leukemia) | growth (OVCAR-8 ovarian) | growth (OVCAR-5 ovarian) | growth (OVCAR-4 ovarian) | growth (SK-OV-3 ovarian) | growth (IGROV1 ovarian) | growth (OVCAR-3 ovarian) | growth (HS 578T breast) | growth (NCI/ADR-RES ovarian) | growth (T-47D breast) | growth (BT-549 breast) | growth (MDA-MB-435 melanoma) | growth (MCF7 breast) | growth (HCT-116 colon) | growth (HCC-2998 colon) | growth (KM12 colon) | growth (SW-620 colon) |
| --- | --- | --- | --- | --- | --- | --- | --- | --- | --- | --- | --- | --- | --- | --- | --- | --- | --- | --- |
| N#Cc1c(NC(=O)c2cccs2)[n+]([O-])c2ccc(Cl)cc2[n+]1[O-] | 109% | 104% | 108% | 114% | 94.8% | 94% | -19.9% (active) | 81.5% | 56.9% | 99.2% | 91.4% | 113% | 89.2% | 101% | 79.8% | 111% | 98.6% |  |
| COc1ccc(-c2ccc(=O)oc2C#Cc2cc(OC)c(OC)c(OC)c2)cc1O | 7.05% (active) | 15.3% | 20% | 46.2% | 58.6% | 30.7% | 28.9% | -67.2% (active) | -8.91% (active) | 16.4% | 38.8% | -16.9% (active) | -78% (active) | 3.79% (active) | -30.4% (active) | 221% |  |  |
| C=C(CN1CC=CCC1)[C@@H]1CC[C@]2(CO)CC[C@]3(C)[C@H](CC[C@@H]4[C@@]5(C)CC[C@H](O)C(C)(C)[C@@H]5CC[C@]43C)[C@@H]12 | 76.9% | 88% | 101% | 109% | 92.8% | 107% | 107% | 102% | 95.3% | 90.1% | 87.6% | 105% | 105% |  | 94.4% | 116% | 107% | 106% |
| CSCCC(NC(=O)c1ccccc1)C(=O)N/N=C1\S/C(=C/c2ccc(Cl)cc2)C(=O)N1C (configuration not stated) | 38.2% | 49.9% | 71.1% | 94.5% | 88.8% | 84.5% | 95.7% | 108% | 80.5% | 96.7% | 82.9% | 87.3% | 86.2% | 83.9% | 55.2% | 96.7% | 88.9% |  |
| CCOC(=O)Cn1c(=O)c2c3ccccc3n(C)c2n2nnc(-c3ccccc3)c12 | -50.7% (active) | 65% | 113% | 74.3% | 102% | 117% | 58.6% | 100% | 82.1% | 85.7% | 95.1% | 104% | 99.1% | 81.8% | 65% | 67.8% | 99.7% |  |
| COC(=O)/C=C1/SC(=Nc2cccc(Cl)c2)N(CCc2c[nH]c3ccc(O)cc23)C1=O | -8.45% (active) | -23.9% (active) | -4.55% (active) | 58.7% | 24.9% | 86.6% | 4.15% (active) | 3.41% (active) | 27.7% | 18.4% | 12.6% | 0.746% (active) | 15.9% | 15.9% | -33% (active) | 2.25% (active) | 18.9% |  |
| COc1ccc2c(c1)c(-c1nonc1-c1c[nH]c3ccc(Br)cc13)cn2C | 14.6% | 45.5% | 48.2% | 55.3% | 55.1% | 58.4% | 52.7% | 41.1% | 59.1% | 34.9% | 25.7% | 63.6% | 6.34% (active) |  | 31.6% | 38.7% | 14.5% |  |
| c1ccc(CCc2ccccc2-c2cc(-c3ccccc3)on2)cc1 | 75.7% | 83.5% | 103% | 89.9% | 77.2% | 83.1% | 66.4% | 96% | 89.4% | 98.3% | 55.4% | 102% | 105% |  | 59.8% | 90.4% | 87.5% | 91% |
| O=C1/C(=C/c2ccc(Br)cc2)COc2ccc(O)c(O)c21 | 6.26% (active) | -33.5% (active) | 6.31% (active) | -59.8% (active) | 15.6% | 58.8% | -45.7% (active) | -91.5% (active) | 11.9% | 3.52% (active) | -16.3% (active) | 3.5% (active) | -24.4% (active) |  | -15.9% (active) | -66.3% (active) | -68% (active) | -35.9% (active) |
| CCOC(=O)C1CCN(c2ccc(N3C[C@@H](CNCc4ccc(C(=N)N)cc4)OC3=O)cc2)CC1 | 98.2% | 96.2% | 101% | 94.3% | 105% | 104% | 101% | 113% |  | 105% | 96.2% | 94.4% | 104% | 97.2% | 98.9% | 108% |  | 97.1% |
| CCC/C(=N\NC(N)=O)C(OC)OC | 120% | 121% | 98.6% | 97.1% | 89% | 116% | 123% | 104% | 125% | 99.6% | 114% | 110% | 110% | 90.8% | 102% | 99.3% | 97.7% |  |
| COc1ccc(C2=NN(C(C)=O)C(c3ccc(Oc4ccnc5cc(Cl)ccc45)c(OC)c3)C2)cc1 (configuration not stated) | 74.4% | 77.1% | 24% | 84.4% | -17.2% (active) | 24.5% | 79.7% | 37.1% | 58.9% | 44.7% | 16.2% | 79.5% | 57% | 37.6% | 25% | 57.2% |  |  |
| C[C@@H]1CC[C@@]2(OC1)O[C@H]1C[C@H]3[C@@H]4CC=C5C[C@@H](O[C@@H]6O[C@H](CO)[C@@H](O[C@@H]7O[C@@H](CO)[C@H](O)[C@H]7O)[C@H](O)[C@H]6O[C@@H]6O[C@@H](C)[C@H](O)[C@@H](O)[C@H]6O)CC[C@]5(C)[C@H]4CC[C@]3(C)[C@H]1[C@@H]2C | -58.5% (active) | -60.1% (active) | -91.2% (active) | -87.7% (active) | -90% (active) | -36.4% (active) | -84.2% (active) | -90.2% (active) | -47.9% (active) | -85.6% (active) | -22.6% (active) | -59.4% (active) | -92.8% (active) |  | -84% (active) | -75.9% (active) | -90.6% (active) | -86.4% (active) |
| O=C(Nc1cccnc1Nc1ccc(Cl)cc1)c1cn(Cc2ccc(F)cc2)nn1 | 106% | 85% | 96.2% | 105% | 89.8% | 108% | 107% | 107% | 93.2% | 96.2% | 90.5% | 88% | 97.2% |  | 84.6% | 100% | 102% | 114% |
| Cc1[nH]c(C(=O)Nc2ccc(C(N)=O)cc2NC(C)C)c(Cl)c1Cl | 103% | 87.8% | 92.4% | 104% | 92.4% | 113% | 85.1% | 96.3% | 82.6% | 88.2% | 82.6% | 93% | 101% | 92% | 81% | 108% | 98.9% |  |
| COC(=O)c1nc(-c2ccccc2)oc1S(=O)(=O)N1CCC(C(N)=O)CC1 | -3.16% (active) | 41.3% | 83.7% | 76.7% | 61.2% | 101% | 51.4% | 16.2% | 86.7% | 111% | 36% | 76.2% | 59.5% | 32% | 43.9% | 104% | 87.8% |  |
| O=C(c1ccc(Cl)cc1Cl)N1c2ccccc2Sc2ccccc21 | 32.2% | 55.3% | 50.7% | 71.4% | 81.9% | 69.1% | 60.9% | 58.9% | 95.9% | 60.9% | 67.3% | 54.6% | 47.9% |  | 22.8% | 64.6% | 49.8% | 38.3% |
| O=C1N[C@@H]2[C@@H](O)[C@@H](O)[C@H](O)C[C@H]2c2cc3c(c(O)c21)OCCO3 | -2.37% (active) | -28% (active) | -13.8% (active) | 3% (active) | -8.78% (active) | -10.9% (active) | -16.7% (active) | -13% (active) | -9.44% (active) | -0.441% (active) | -15.8% (active) | -17.5% (active) | 1.45% (active) | -13.3% (active) | -3.3% (active) | -46.2% (active) | -2.6% (active) |  |

From PubChem BioAssay (NCI)
